Laboratory results as given in publication PMC11062922 (Nature Chemical Biology, 2023).
Read-outs that look alike come from different tables or passages of the source.

How the values were obtained:
[1] = system: HSP90B1; parameters: species or system human, MV4-11 + K-562 + COLO205 + SK-N-BE2 + OVCAR-8; conditions: read-out: apparent Kd; compound concentrations:100 nM and 1000 nM (sheet 'Samples'); n = 1
[2] = system: CAMK2B; parameters: species or system human, MV4-11 + K-562 + COLO205 + SK-N-BE2 + OVCAR-8; conditions: read-out: apparent Kd; compound concentrations: 100 nM and 1000 nM (sheet 'Samples'), CATDS: 6.4404686092337498E-3; n = 1
[3] = system: CAMK2G; parameters: species or system human, MV4-11 + K-562 + COLO205 + SK-N-BE2 + OVCAR-8; conditions: read-out: apparent Kd, compound concentrations: 100 nM and 1000 nM (sheet 'Samples'), n = 1
[4] = system: CDK12; parameters: species or system human, MV4-11 + K-562 + COLO205 + SK-N-BE2 + OVCAR-8; conditions: read-out: apparent Kd; compound concentrations: 100 nM and 1000 nM (sheet 'Samples'), CATDS: 3.82162717704907E-3; n = 1
[5] = system: EPHA7; parameters: species or system human, MV4-11 + K-562 + COLO205 + SK-N-BE2 + OVCAR-8; conditions: read-out: apparent Kd, compound concentrations: 100 nM and 1000 nM (sheet 'Samples'), n = 1
[6] = system: ERN2; parameters: species or system human, MV4-11 + K-562 + COLO205 + SK-N-BE2 + OVCAR-8; conditions: read-out: apparent Kd, n = 1
[7] = system: MAP3K1; parameters: species or system human, MV4-11 + K-562 + COLO205 + SK-N-BE2 + OVCAR-8; conditions: read-out: apparent Kd; compound concentrations: 100 nM and 1000 nM (sheet 'Samples'), CATDS: 4.4631882369260602E-3; n = 1
[8] = system: MAP3K4; parameters: species or system human, MV4-11 + K-562 + COLO205 + SK-N-BE2 + OVCAR-8; conditions: read-out: apparent Kd, n = 1
[9] = system: MAP3K6; parameters: species or system human, MV4-11 + K-562 + COLO205 + SK-N-BE2 + OVCAR-8; conditions: read-out: apparent Kd; compound concentrations: 100 nM and 1000 nM (sheet 'Samples'), CATDS: 4.1891325824414301E-3; n = 1
[10] = system: MDN1; parameters: species or system human, MV4-11 + K-562 + COLO205 + SK-N-BE2 + OVCAR-8; conditions: read-out: apparent Kd; compound concentrations: 100 nM and 1000 nM (sheet 'Samples'), CATDS: 5.0398543071368297E-3; n = 1
[11] = system: NEK1; parameters: species or system human, MV4-11 + K-562 + COLO205 + SK-N-BE2 + OVCAR-8; conditions: read-out: apparent Kd, compound concentrations: 100 nM and 1000 nM (sheet 'Samples'), n = 1
[12] = system: WEE1; parameters: species or system human, MV4-11 + K-562 + COLO205 + SK-N-BE2 + OVCAR-8; conditions: read-out: apparent Kd, n = 1
[13] = system: PLK1; parameters: species or system human, MV4-11 + K-562 + COLO205 + SK-N-BE2 + OVCAR-8; conditions: read-out: apparent Kd; compound concentrations: 100 nM and 1000 nM (sheet 'Samples'), CATDS: 1.2041031249847799E-2; n = 1
[14] = system: CSNK2A1; conditions: hek293t cells
[15] = system: CSNK2A2; conditions: hek293t cells
[16] = system: ADRBK1; parameters: species or system human, MV4-11 + K-562 + COLO205 + SK-N-BE2 + OVCAR-8; conditions: read-out: apparent Kd; compound concentrations: 100 nM and 1000 nM (sheet 'Samples'), CATDS: 7.8557926604231804E-2; n = 1
[17] = compound concentrations:100 nM and 1000 nM (sheet 'Samples')

`CCn1c(-c2nonc2N)nc2c(C#CC(C)(C)O)nc(OCCN)cc21.CCn1c(-c2nonc2N)nc2c(C#CC(C)(C)O)nc(OCCN)cc21.Cl.Cl` [GSK902056A] showed a potency estimated from few doses [1] of 769 nM.

`Cn1ncc2c(N)ncnc21` [SKF-18267] gave a potency estimated from few doses [2] of 514 nM, a potency estimated from few doses ([3]; CATDS: 7.7542498365532697E-3) of 382 nM and a potency estimated from few doses [4] of 1510 nM. It also gave a potency estimated from few doses ([5]; CATDS: 4.1620084388922602E-3) of 1210 nM, a potency estimated from few doses ([6]; compound concentrations: 100 nM and 1000 nM (sheet 'Samples'), CATDS: 4.8185865403999398E-3) of 877 nM and a potency estimated from few doses [7] of 1030 nM. It also gave a potency estimated from few doses ([8]; compound concentrations: 100 nM and 1000 nM (sheet 'Samples'), CATDS: 4.0015325722358502E-3) of 1340 nM, a potency estimated from few doses [9] of 1190 nM and a potency estimated from few doses [10] of 801 nM. The potency estimated from few doses ([11]; CATDS: 3.5725639465568099E-3) was 1820 nM and the potency estimated from few doses ([12]; compound concentrations: 100 nM and 1000 nM (sheet 'Samples'), CATDS: 4.2054880043609797E-3) was 1180 nM.

Work on `CCOC(=O)N1CCC(n2cnc(-c3ccc(F)cc3)c2-c2ccnc(N)n2)CC1` [SB-219952] yielded a potency estimated from few doses ([5]; CATDS: 8.0080287869844797E-3) of 1690 nM.

With `CNC(=O)c1ccccc1Nc1nc(Nc2ccc(N3CCOCC3)cc2)ncc1Cl.Cl` [GSK1576028A] the potency estimated from few doses [8, 17] was 1690 nM and the potency estimated from few doses [12, 17] was 20.5 nM.

`Cc1cccc(-c2nc(Nc3ccncc3)c3sccc3n2)n1` [GW869641X] showed a potency estimated from few doses [1] of 1250 nM.

For `CN(c1ccc(NC(=O)N2CCN(CCCN3CCOCC3)CC2)cc1)c1ccnc(Nc2ccc(CS(C)(=O)=O)cc2)n1.Cl` [GW830899A], the potency estimated from few doses ([3]; CATDS: 3.6233110942478698E-2) was 457 nM.

For `Cc1cccc(Nc2nc(N[C@H]3CCCC[C@H]3N)ncc2C(N)=O)c1.Cl` [GSK986310C], the potency estimated from few doses [6, 17] was 1400 nM.

`COc1ccc(Nc2ncc(C#N)c(Nc3ccccc3C(N)=O)n2)cc1N1CCN(C)CC1.Cl` [GSK1558669A] showed a potency estimated from few doses ([8]; compound concentrations: 100 nM and 1000 nM (sheet 'Samples'), CATDS: 1.60153050048602E-2) of 57.9 nM, a potency estimated from few doses ([11]; CATDS: 8.9161421311332902E-3) of 272 nM and a potency estimated from few doses [13] of 113 nM. It also gave a potency estimated from few doses ([12]; compound concentrations: 100 nM and 1000 nM (sheet 'Samples'), CATDS: 4.3913811824171201E-2) of 10.4 nM.

`COc1cc(Nc2ncc3c(C)nc(-c4cc5ccccc5[nH]4)n3n2)cc(OC)c1OC` [GW869516X] showed an IC50 ([14]; read-out: Average, SD, n = 2) of 446 nM, an IC50 ([14]; read-out: Rep 1) of 471 nM and an IC50 ([14]; read-out: Rep 2) of 421 nM. For the same compound, the IC50 ([15]; read-out: Average, SD, n = 2) was 319 nM, the IC50 ([15]; read-out: Rep 1) was 135 nM and the IC50 ([15]; read-out: Rep 2) was 503 nM.

`Cc1cc(-c2ccnc(Nc3cccc(C#N)c3)n2)cc(C)c1O` [GSK1440913A] showed a potency estimated from few doses [16] of 1430 nM.
